Test results: PubChem BioAssay (EPA / NIEHS)
Inconclusive results are not listed. Activity calls are given as the source filed them. Rule for the calls: active = hit-call score of the fitted dose curve at least 0.9, where 1 is the maximum; inconclusive = response in the unintended direction; inactive = score below 0.9.

The compounds below were run on Broad substrate specificity ATP-binding cassette transporter ABCG2 (Homo sapiens) (UniProt Q9UNQ0) (assay: CLD_ABCG2_48hr: CellzDirect (CLD) Gene Expression Assay for ABC Transporter (ABCG2) at 48 hours (AID 2283704);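 for AC50: potency for induction of ABCG2 mRNA above the DMSO baseline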).
Experimental: CLD_48hr is a cell-based, multiplexed-readout assay that uses hepatocyte, a human liver primary cell, with measurements taken at 48 hours after chemical dosing in a 96-well plate.CLD_ABCG2_48hr is one of 16 assay component(s) measured or calculated from the CLD_48hr assay. It is designed to make measurements of mRNA induction, a form of inducible reporter, as detected with chemiluminescence signals by Quantitative Nuclease Protection Assay (qNPA) technology.Data from the assay component CLD_ABCG2_48hr was analyzed at the endpoint, CLD_ABCG2_48hr, in the positive analysis fitting direction relative to DMSO as the negative control and baseline of activity. Using a type of inducible reporter, gain-of-signal activity can be used to understand changes in the reporter gene as they relate to the gene ABCG2. Furthermore, this assay endpoint can be referred to as a primary readout. To generalize the intended target to other relatable targets, this assay endpoint is annotated to the transporter intended target family, where subfamily is ABC transporter.
Human hepatocyte cultures were treated daily for two consecutive days with fresh dosing solutions containing appropriate concentrations of the 320 ToxCast chemicals (chemical identities were blinded to CellzDirect and other ToxCast collaborators), vehicle control (0.2% DMSO), and positive control inducers as summarized in Table 1. Due to the large number of treatment groups and chemicals examined, the ToxCast chemicals were divided into two groups (spanning two independent cultures of hepatocytes from separate donor preparations (Hu778: ToxCast plates 1 and 2; Hu776: ToxCast plates 3 and 4). Each preparation of human hepatocyte cultures was treated with respective vehicle control, medium only control, set of six positive controls/reference chemicals for the five hepatic receptor pathways, and a subset of eight of the ToxCast chemicals (indoxacarb, pyrithiobac-sodium, norflurazon, cyhalofop-butyl, methomyl, thiram, acetochlor, and propiconazole). These replicate data, coupled with internal replicates designed within the blinded ToxCast chemical library, provided additional data to evaluate interindividual differences between hepatocyte preparations and their potential impact on chemical profiles.Cell morphology and integrity were evaluated using phase-contrast microscopy as an indicator of hepatocyte cell health (Tyson & Green, 1987). Cultures for each treatment group (i.e., media, vehicle [0.2% DMSO], positive control inducers [multiple concentrations], and the ToxCast chemicals [multiple concentrations]) were observed and cell morphology was assessed relative to vehicle control cultures at each harvest time point (0, 6, 24, or 48 h). […] Images were evaluated at the conclusion of the study to assess changes in cell integrity and account for the effects of chemical exposure on uncharacteristic changes in concentration-dependent gene expression profiles. The results from these determinations of apparent cytotoxicity were annotated (yes/no) alongside the corresponding qNPA data for reference.At the conclusion of each treatment period, hepatocyte cultures (96-well) were washed with 1 volume of HBSS, lysed by addition of 25 ul ArrayPlate lysis buffer (HTG, Tucson, AZ), and 70 ul/well of Denaturation Oil, denatured by incubation at 95C for 10 min, and frozen at approximately -70C until analysis by nuclease protection assay (qNPA) (Roberts et al., 2007). For qNPA analysis, cell lysates were thawed at 50C for approximately 30 min, qNPA probes were added, and samples were incubated at 95C for 10 min to begin the detection process by denaturing the target RNA, dissociating the duplexes and secondary structure hybridization. At the conclusion of the hybridization period, S1 nuclease reagent was added to each sample to digest all nonprotected nucleotides at 50C for 60-90 min. […]

Sequence of Broad substrate specificity ATP-binding cassette transporter ABCG2 (Homo sapiens) (Q9UNQ0 whole entry, looked up): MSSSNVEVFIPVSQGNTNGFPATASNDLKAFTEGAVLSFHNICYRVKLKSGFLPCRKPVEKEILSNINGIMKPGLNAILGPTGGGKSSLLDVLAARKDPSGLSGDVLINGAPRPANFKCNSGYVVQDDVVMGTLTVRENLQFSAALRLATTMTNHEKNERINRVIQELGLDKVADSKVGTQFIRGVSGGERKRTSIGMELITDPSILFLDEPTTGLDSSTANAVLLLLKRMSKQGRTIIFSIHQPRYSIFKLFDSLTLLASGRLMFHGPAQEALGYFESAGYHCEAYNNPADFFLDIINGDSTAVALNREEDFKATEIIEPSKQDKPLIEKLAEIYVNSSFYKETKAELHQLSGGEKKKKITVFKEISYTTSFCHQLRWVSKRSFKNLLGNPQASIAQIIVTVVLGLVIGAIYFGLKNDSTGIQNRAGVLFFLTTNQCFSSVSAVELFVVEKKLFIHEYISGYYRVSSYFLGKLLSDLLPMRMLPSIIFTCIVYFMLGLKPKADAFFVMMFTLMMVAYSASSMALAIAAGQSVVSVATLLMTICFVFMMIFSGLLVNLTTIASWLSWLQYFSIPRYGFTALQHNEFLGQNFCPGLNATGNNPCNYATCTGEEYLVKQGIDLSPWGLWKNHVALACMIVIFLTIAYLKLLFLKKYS

Compound | outcome | AC50
CCOc1cc(C(C)(C)C)ccc1C1COC(c2c(F)cccc2F)=N1 (stereo not given) | inactive | 
Cn1c(-c2ccccc2)cc(-c2ccccc2)[n+]1C | inactive | 
C=C(C)CN(CC)c1c([N+](=O)[O-])cc(C(F)(F)F)cc1[N+](=O)[O-] | inactive | 
CNC(=O)N(C)c1nnc(C(C)(C)C)s1 | inactive | 
N#CN=C1SCCN1Cc1ccc(Cl)nc1 | inactive | 
Nc1cnn(-c2ccccc2)c(=O)c1Cl | inactive | 
COc1cc(OC)nc(NC(=O)NS(=O)(=O)c2ncccc2OCC(F)(F)F)n1 | inactive | 
CS(=O)(=O)c1cc(C(F)(F)F)ccc1C(=O)c1cnoc1C1CC1 | inactive | 
CS(=O)(=O)c1ccc(C(=O)C2C(=O)CCCC2=O)c([N+](=O)[O-])c1 | inactive | 
COc1cc(Cl)c(OC)cc1Cl | inactive | 
COP(=S)(OC)SCn1nnc2ccccc2c1=O | inactive | 
CC(C)N1C(=O)N(c2ccccc2)CSC1=NC(C)(C)C | inactive | 
CC1(C)C(C(=O)OC(C#N)c2cccc(Oc3ccccc3)c2)C1(C)C (stereo not given) | inactive | 
CC(C)(C)C(=O)C(Oc1ccc(Cl)cc1)n1cncn1 (stereo not given) | inactive | 
COP(=O)(OC)O/C(C)=C/C(=O)N(C)C | inactive | 
OC(c1ccc(Cl)cc1)(c1ccc(Cl)cc1)C(Cl)(Cl)Cl | inactive | 
CN=C=S | inactive | 
CCCN(CC)CC1COC2(CCC(C(C)(C)C)CC2)O1 (stereo not given) | inactive | 
COC(=O)NC(=S)Nc1ccccc1NC(=S)NC(=O)OC | inactive | 
CC(C)=CC1C(C(=O)OCc2coc(Cc3ccccc3)c2)C1(C)C (stereo not given) | inactive | 

Compound | outcome | AC50
CCSC(=O)N1CCCCCC1 | inactive | 
Nc1c(Cl)c(F)nc(OCC(=O)O)c1Cl | inactive | 
CO/N=C(/C1=NOCCO1)c1ccccc1Oc1ncnc(Oc2ccccc2Cl)c1F | inactive | 
COc1ccc(-c2ccccc2)cc1NNC(=O)OC(C)C | inactive | 
O=c1n(Cl)c(=O)n(Cl)c(=O)n1Cl | inactive | 
COP(=S)(OC)Oc1ccc([N+](=O)[O-])c(C)c1 | inactive | 
O=C1C2CC=CCC2C(=O)N1SC(Cl)(Cl)Cl (stereo not given) | inactive | 
Cc1c(COC(=O)[C@@H]2[C@H](/C=C(\Cl)C(F)(F)F)C2(C)C)cccc1-c1ccccc1 | inactive | 
CCCCC(C#N)(Cn1cncn1)c1ccc(Cl)cc1 (stereo not given) | inactive | 
Cc1ccc(N=CN(C)C=Nc2ccc(C)cc2C)c(C)c1 |  | 17.4 µM (active)
COCC(C)N(C(=O)CCl)c1c(C)csc1C (stereo not given) | inactive | 
COC(=O)c1c(C(F)F)nc(C(F)(F)F)c(C2=NCCS2)c1CC(C)C | inactive | 
Clc1nc(Cl)nc(Nc2ccccc2Cl)n1 | inactive | 
N#Cc1c(Cl)cccc1Cl | inactive | 
Clc1cccc(C(Cl)(Cl)Cl)n1 | inactive | 
C=CCOC(=O)C(C)(C)OC(=O)c1cc(-n2c(=O)cc(C(F)(F)F)n(C)c2=O)ccc1Cl | inactive | 
CC1(C)CCC(=Cc2ccc(Cl)cc2)C1(O)Cn1cncn1 (stereo not given) | inactive | 
CC(C)Oc1cccc(NC(=O)c2ccccc2C(F)(F)F)c1 |  | 0.000858 µM (active)
CCNC(=O)NC(=O)C(C#N)=NOC | inactive | 
CSC(=O)c1c(C(F)F)nc(C(F)(F)F)c(C(=O)SC)c1CC(C)C | inactive | 
